# Test results reported in PubChem BioAssay AID1159580 (chemical genetic matrix, 2015).
# Screen size: about 5,500 compounds; about 2,000 (36%) were called active. Not shown: some 18% with an inconclusive outcome. The list shows a part of the results. Values without a mark were called inactive. No stated cut-off is given here; in the data, active means normalized growth mostly below about 0.91 (no sharp cut-off); inconclusive means no clear call, values can overlap the other calls; inactive means mostly above about 0.92.
# Test: chemical genetic growth profiling, strain panel (AID 1159580);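 further: tested at 20 µM; growth read once vehicle control cultures reached saturation at 30 °C; 1 = growth at the plate median or of vehicle wells; lower values mean less growth of the strain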
# Conditions: growth OD
# [1] = S. cerevisiae deletion strains, locus YAL040C, strain CLN3, active compounds read low
# [2] = S. cerevisiae deletion strains, locus YCL061C, strain MRC1 (second series), active compounds read low
# [3] = S. cerevisiae deletion strains, locus YDR363W, strain ESC2, active compounds read low
# [4] = S. cerevisiae deletion strains, locus YER002W, strain NOP16, active compounds read low
# [5] = S. cerevisiae deletion strains, locus YGR078C, strain PAC10, active compounds read low
# [6] = S. cerevisiae deletion strains, locus YGR229C, strain SMI1, active compounds read low
# [7] = S. cerevisiae deletion strains, locus YJR075W, strain HOC1, active compounds read low
# [8] = S. cerevisiae deletion strains, locus YNL128W, strain TEP1, active compounds read low
# [9] = S. cerevisiae deletion strains, locus YNL153C, strain GIM3, active compounds read low
# [10] = S. cerevisiae deletion strains, locus YNL175C, strain NOP13, active compounds read low
# [11] = S. cerevisiae deletion strains, locus YNL197C, strain WHI3, active compounds read low
# [12] = S. cerevisiae deletion strains, locus YNL224C, strain SQS1, active compounds read low
# [13] = S. cerevisiae deletion strains, locus YNL322C, strain KRE1, active compounds read low
# [14] = S. cerevisiae deletion strains, locus YOR083W, strain WHI5 (second series), active compounds read low
# [15] = S. cerevisiae deletion strains, locus YPL055C, strain LGE1, active compounds read low
# [16] = S. cerevisiae deletion strains, locus YPL241C, strain CIN2, active compounds read low
# [17] = S. cerevisiae deletion strains, locus YAL013W, strain DEP1, active compounds read low
# [18] = S. cerevisiae deletion strains, locus YDR150W, strain NUM1, active compounds read low
# [19] = S. cerevisiae deletion strains, locus YMR263W, strain SAP30, active compounds read low
# [20] = S. cerevisiae deletion strains, locus YBR229C, strain ROT2, active compounds read low
# [21] = S. cerevisiae deletion strains, locus YDL101C, strain DUN1, active compounds read low
# [22] = S. cerevisiae deletion strains, locus YEL061C, strain CIN8, active compounds read low
# [23] = S. cerevisiae deletion strains, locus YHR030C, strain SLT2, active compounds read low
# [24] = S. cerevisiae deletion strains, locus YHR087W, strain rtc3, active compounds read low
# [25] = S. cerevisiae deletion strains, locus YJL187C, strain SWE1, active compounds read low
# [26] = S. cerevisiae deletion strains, locus YJR043C, strain POL32, active compounds read low
# [27] = S. cerevisiae deletion strains, locus YLR039C, strain RIC1, active compounds read low
# [28] = S. cerevisiae deletion strains, locus YLR058C, strain SHM2 (second series), active compounds read low
# [29] = S. cerevisiae deletion strains, locus YLR085C, strain ARP6, active compounds read low
# [30] = S. cerevisiae deletion strains, locus YLR262C, strain YPT6, active compounds read low
# [31] = S. cerevisiae deletion strains, locus YML094W, strain GIM5, active compounds read low
# [32] = S. cerevisiae deletion strains, locus YMR219W, strain ESC1, active compounds read low
# [33] = S. cerevisiae deletion strains, locus YNL298W, strain CLA4 (second series), active compounds read low
# [34] = S. cerevisiae deletion strains, locus YNR030W, strain Alg12, active compounds read low
# [35] = S. cerevisiae deletion strains, locus YPR135W, strain CTF4, active compounds read low
compound,measurement,setting,value
CC1(C(=O)O)C2CCC(O2)C1(C)C(=O)O (configuration not stated),normalized growth,[1],0.902
same,normalized growth,[2],0.984
same,normalized growth,[3],0.982
same,normalized growth,[4],0.914 (active)
same,normalized growth,[5],0.985
same,normalized growth,[6],1
same,normalized growth,[7],1.03
same,normalized growth,[8],0.943
same,normalized growth,[9],0.886
same,normalized growth,[10],0.904 (active)
same,normalized growth,[11],0.884 (active)
same,normalized growth,[12],0.914 (active)
same,normalized growth,[13],0.989
same,normalized growth,[14],0.833 (active)
same,normalized growth,[15],1.04
same,normalized growth,[16],0.97
O=C(O)C1C2CCC(O2)C1C(=O)O (configuration not stated),normalized growth,[17],1.04
same,normalized growth,[1],0.983
same,normalized growth,[2],1
same,normalized growth,[18],1
same,normalized growth,[3],1
same,normalized growth,[4],0.996
same,normalized growth,[5],0.985
same,normalized growth,[7],1.02
same,normalized growth,[19],0.995
same,normalized growth,[9],1
same,normalized growth,[10],1.01
same,normalized growth,[11],0.998
same,normalized growth,[12],1.02
same,normalized growth,[14],1.06
same,normalized growth,[15],1.06
CCOC(=O)c1cc(C)nc(Sc2ccccc2)c1C#N,normalized growth,[17],0.931 (active)
same,normalized growth,[20],0.889 (active)
same,normalized growth,[21],0.897 (active)
same,normalized growth,[18],0.852
same,normalized growth,[22],0.917
same,normalized growth,[5],0.763 (active)
same,normalized growth,[23],0.841
same,normalized growth,[24],0.787 (active)
same,normalized growth,[25],0.854 (active)
same,normalized growth,[26],0.91 (active)
same,normalized growth,[7],0.573 (active)
same,normalized growth,"S. cerevisiae deletion strains, locus YKL190W, strain CNB1, active compounds read low",0.898 (active)
same,normalized growth,[27],0.895
same,normalized growth,[28],0.858 (active)
same,normalized growth,[29],0.787
same,normalized growth,[30],0.86
same,normalized growth,[31],0.917
same,normalized growth,[32],0.877 (active)
same,normalized growth,[19],0.907 (active)
same,normalized growth,"S. cerevisiae deletion strains, locus YMR307W, strain GAS1, active compounds read low",0.754
same,normalized growth,[9],0.916 (active)
same,normalized growth,[33],0.785 (active)
same,normalized growth,[13],0.885 (active)
same,normalized growth,[34],0.746 (active)
same,normalized growth,[15],0.844
same,normalized growth,[16],0.83 (active)
same,normalized growth,[35],1.12
CCOC(=O)COc1nc(-c2cccs2)cc(C(F)(F)F)c1C#N,normalized growth,[17],0.995
same,normalized growth,[20],0.97
same,normalized growth,"S. cerevisiae deletion strains, locus YCL061C, strain MRC1, active compounds read low",1
same,normalized growth,[21],0.963
same,normalized growth,[18],0.975
same,normalized growth,[22],0.975
same,normalized growth,[5],0.978
same,normalized growth,[6],0.989
same,normalized growth,[23],0.827
same,normalized growth,[24],0.961
same,normalized growth,[25],0.966
same,normalized growth,[26],1.01
same,normalized growth,[7],0.979
same,normalized growth,[27],0.946
same,normalized growth,[28],0.972
same,normalized growth,[29],0.949
same,normalized growth,[30],0.991
same,normalized growth,[31],0.922
same,normalized growth,[32],0.988
same,normalized growth,[19],1.04
same,normalized growth,[8],0.982
same,normalized growth,[9],0.98
same,normalized growth,[33],0.932
same,normalized growth,[13],0.98
same,normalized growth,[34],0.967
same,normalized growth,[15],0.971
same,normalized growth,[16],1.08
same,normalized growth,[35],0.943
same,normalized growth,"S. cerevisiae strains, strain wild type, active compounds read low",0.965
